The list is a sample of the results.
aSyn UTR act – Activators via SNCA 5'UTR binding, MLPCN; alpha-synuclein 5'UTR reporter, activators screen; activity score, % (tested at 7.5 µM), hits read low; 7.1% of 300,000 active; AID 1814, 2009; in the data active means activity score below about -60%
Large screens that a line does not name were inactive.

O=c1c2ccccc2nnn1CSc1ccccc1F	aSyn UTR act -98
COc1ccccc1Nc1ncnc2c1cnn2-c1cccc(C)c1	aSyn UTR act -84
Cc1ccc2c(CN(C)Cc3cccc(F)c3)cc(=O)oc2c1	aSyn UTR act -123.6
COc1ccc(NC(=S)Nc2ncccc2C)c(OC)c1	aSyn UTR act -93
O=C(O)COc1cccc2ccccc12	aSyn UTR act -65
COCCCOc1ccnc(CS(=O)c2nc3ccccc3[nH]2)c1C (centres undefined)	aSyn UTR act -111.3
Nc1cc(-c2nc3ncccc3o2)ccc1Cl	aSyn UTR act -273
Cc1ccc(NC(=O)n2ncc3c(C)cccc32)c(C)c1	aSyn UTR act -108
CCOc1ccc(C(=O)Nc2ccc(Cl)cn2)cc1Cl	aSyn UTR act -182
Cc1ccc(-c2nnc(NC(=O)c3ccco3)s2)cc1	aSyn UTR act -84
CC(C)c1ccc(N=C2N=C(N)c3ccccc32)cc1	aSyn UTR act -132.4
O=C(COc1ccccc1-c1ccccc1)N/N=C/c1cccc2ccccc12	none
CSc1nc2nccc(/C=C\c3ccccc3)n2n1	aSyn UTR act -89
CCOc1cc2nc3c4ccccc4n(C)c3nc2cc1OCC	aSyn UTR act -62
CCCC(=O)N1CCc2cc(-c3nc(N)sc3C)ccc21	aSyn UTR act -208
O=c1c(Cl)c(Cl)cnn1Cc1nnc(-c2ccccc2Br)o1	aSyn UTR act -66.1
CCOc1cc(/C=N/Nc2ccc(C(=O)O)cc2)ccc1OC(=O)c1ccccc1C	aSyn UTR act -91
COc1ccc(NC2=C(Cl)C(=O)N(CCc3ccccc3)C2=O)cc1	aSyn UTR act -68.0
NNC(=S)Nc1ccccc1Cl	aSyn UTR act -185
CCOC(=O)c1sc(NC(=O)c2cc3ccccc3o2)nc1C	aSyn UTR act -113.5
O=C(CCc1ccccc1)c1ccc2c(c1)OCCCO2	aSyn UTR act -190
C/C(NC(=O)c1cccs1)=C1\C(=O)C[C@@H]2[C@H]1C2(C)C	aSyn UTR act -118
O=C(C[n+]1cc(-c2ccc(F)cc2)n2c1CCC2)Nc1nc(-c2ccc(F)cc2)cs1	aSyn UTR act -63
Cc1ccccc1OCCCCn1cnc2ccccc21	aSyn UTR act -83
Cc1cc(C)nc(-n2nc(C)c(Sc3ccc(F)cc3)c2N)n1	aSyn UTR act -182
Cc1cc(N/N=C/c2ccc3c(c2)OCO3)nc2ccccc12	aSyn UTR act -180
CC(=O)N(c1nnc(-c2ccc(C)cc2)s1)C1CCCC1	aSyn UTR act -83.1
COc1ccccc1-c1nnc(-c2ccc(N3CCOCC3)cc2)o1	aSyn UTR act -106
COc1cccc(NC(=O)c2nnn(Cc3ccc(Br)cc3F)c2N)c1	aSyn UTR act -80
COc1cccc(/C(C)=N/NC(=O)c2ccc(N(C)C)cc2)c1	aSyn UTR act -101
CN(C)c1ccc(N=Nc2cccc(F)c2)cc1	aSyn UTR act -106.5
C=CCc1cccc(C=Nc2cccn3cc(-c4ccccc4)nc23)c1O	aSyn UTR act -89
COc1ccc(C(=O)NCCn2cc(SCC(=O)Nc3nnc(C)s3)c3ccccc32)cc1	aSyn UTR act -69
O=C(COc1ccccc1)Nc1nnc(C23CC4CC(CC(C4)C2)C3)s1	aSyn UTR act -75
Brc1ccc(N=Cc2ccccn2)cc1	aSyn UTR act -73
Cc1cnc(C(=O)Nc2nccs2)cn1	aSyn UTR act -80.7
CC1CCc2c(sc(/N=C/N(C)C)c2C#N)C1 (centres undefined)	aSyn UTR act -80
COCCN=C1Sc2nc3ccc(C)cc3cc2CN1Cc1ccco1	aSyn UTR act -68.0
COc1ccc(-c2cc3ccc(O)cc3oc2=O)cc1	aSyn UTR act -64
Cc1cccc(Nc2nnc(SCC(=O)NC(=O)Nc3ccc4c(c3)OCCO4)s2)c1	aSyn UTR act -95
C=CCSc1nnc(NC(=O)C2=COCCO2)s1	aSyn UTR act -81.7
Cc1c(/C(O)=C2\C(=O)C(=O)N(CCN(C)C)C2c2cccs2)cnn1-c1ccccc1 (centres undefined)	aSyn UTR act -88
COc1cc2c(cc1OC)C(C)N(C(=O)c1cc(C)on1)CC2 (centres undefined)	none
N/C(=N\OC(=O)C1CCCCC1)c1ccc(Br)cc1	aSyn UTR act -217.3
c1ccc(-c2cn3c4c(sc3n2)CCCC4)cc1	none
Cc1c(OCC(F)(F)F)ccnc1CSc1nc2ccccc2[nH]1	aSyn UTR act -141.9
CN(C)c1ccc(N=Nc2cccc3ccoc23)cc1	aSyn UTR act -136.0
COc1cc2c(c(OC)c1OC)-c1ccc(OC)c(=O)cc1[C@@H](NC(C)=O)CC2	none
Cc1ccc(C(=O)Nc2ccc(N3CCN(C)CC3)cc2)c(Cl)c1	aSyn UTR act -162.5
Cc1ccc(-c2csc(CC(N)=O)n2)cc1	aSyn UTR act -76.0
N#CC1=C(SCC(=O)c2ccc(Cl)cc2)NC2=C(C(=O)CCC2)C1c1ccco1 (centres undefined)	aSyn UTR act -173
Cc1nc2cc(NC(=O)N3CCC(c4ccccc4)C3)ccc2n1C (centres undefined)	aSyn UTR act -103.8
C/C(=N\OC(=O)NC1CCCCC1)c1sc(-c2ccccc2)nc1C	aSyn UTR act -115
Oc1ccc(CN2CCN(c3ccccc3)CC2)c2cccnc12	none
O=c1[nH]c(/C=C/c2cccc3ccccc23)nc2ccccc12	aSyn UTR act -104
Cc1cc(NC(=O)c2ccc(F)cc2)no1	aSyn UTR act -79
Cc1cccc(Nc2nc(-c3ccccc3)c(C(=O)Nc3cccnc3)s2)c1	aSyn UTR act -142.9
COc1ccc2cc(C(=O)/C=C/c3cc(OC)c(O)c(OC)c3)ccc2c1	aSyn UTR act -71.1
O=c1c(-c2ccc(F)cc2)coc2cc(O)ccc12	aSyn UTR act -94
CC(C)(C)c1ccc(SCCc2ccccn2)cc1	aSyn UTR act -127
Cc1ccc(NNC(=S)Nc2ccc(C(C)C)cc2)c(C)c1	aSyn UTR act -144.7
Cc1ccc(C(=O)NC(C#N)=C(Cl)Cl)cc1	aSyn UTR act -191.3
NC(=O)C1CC(=O)N(c2ccc(OCc3ccc(Cl)cc3)cc2)C1 (centres undefined)	aSyn UTR act -146
Cc1ccc(NC(=O)Nc2ccc3c(c2)OCO3)c(Br)c1	aSyn UTR act -117
Oc1cccc2ccc(/C=C/c3cccs3)nc12	aSyn UTR act -171.7
Cc1ccc(-c2nc3ncccn3c2Nc2ccc3c(c2)OCCO3)cc1	aSyn UTR act -64
Cc1cc(Nc2ccccc2)nc(-c2ccccc2O)n1	aSyn UTR act -100.7
C/C(=N/Nc1ccc([N+](=O)[O-])cc1)c1c[nH]c2ccccc12	aSyn UTR act -171
O=C1N=C(N2CCCCC2)S/C1=C\c1ccc(Br)cc1	aSyn UTR act -128
CCc1ccc(NC(=O)C2C3C=CC(C4CC34)C2C(=O)O)cc1 (centres undefined)	aSyn UTR act -74.4
O=C(CSc1n[nH]c(-c2ccccc2)n1)Nc1ccc(N2CCOCC2)cc1	aSyn UTR act -68.1
COc1cccc(-c2nc3n(n2)C(c2ccc4c(c2)OCO4)C(C(N)=O)=C(C)N3)c1 (centres undefined)	aSyn UTR act -111
Cc1cc(C)c(NC(=O)Nc2ccc3c(c2)OCO3)c(C)c1	aSyn UTR act -71
CC1c2cc3c(cc2CCN1C(=O)c1cccc(Cl)c1)OCCCO3 (centres undefined)	aSyn UTR act -64.6
COc1ccc(/C=N\n2nnc3ccccc32)cc1	none
COc1cccc(NC(=O)c2nnn(CCc3ccccc3)c2N)c1	aSyn UTR act -127
COc1ccc(C)c2sc(NC(=O)C3=COCCO3)nc12	aSyn UTR act -77
N/C(=N\c1nc2c(c(=O)[nH]1)CCC2)Nc1cccc2ccccc12	aSyn UTR act -71
CC(C)NC1=C(Cl)C(=O)c2ccccc2C1=O	aSyn UTR act -91
O=C1NC(c2ccc3c(c2)OCO3)Nc2ccccc21 (centres undefined)	aSyn UTR act -180
CCN(CC)S(=O)(=O)c1cccc(C(=O)Oc2cccc(NC(=O)c3cccs3)c2)c1	aSyn UTR act -66.3
O=C1N/C(=N\N=C\c2cccnc2)SC1Cc1ccc(SC(F)F)cc1 (centres undefined)	none
CCN(CC)C(=O)CSc1nc2ccc(NC(=O)CSc3nccn3C)cc2s1	aSyn UTR act -65
N#Cc1ccccc1NC(=O)CSc1nccn1CCc1ccccc1	aSyn UTR act -149.4

Screens as filed in PubChem BioAssay.
